In PubChem BioAssay AID1540 (National Center for Advancing Translational Sciences (NCATS), 2009):
Values joined by “and” are separate entries in the source; they are usually repeats but may differ in a detail not shown here. Equal values may be shown once. Inconclusive results are not listed. Unmarked numbers belong to inactive results. Active and inactive are the calls of the source. Calls follow the shape of the dose curve; as a rule, active = well fitted activation curve with a large enough effect; inconclusive = small, poorly fitted or top-dose-only effect, or effect the other way; inactive = flat fitted curve, though single readings scatter.

target: Pyruvate kinase PKM (Homo sapiens) (UniProt P14618); experiment: Secondary assay for Activators of Human Pyruvate Kinase M2 isoform; settings: purified hPK-M2, LDH-coupled NADH fluorescence kinetic; series mostly up to 57.5 µM; activation: at the top concentration
Excerpt: Confirmatory assay NIH Chemical Genomics Center [NCGC] Matthew G. Vander Heiden, M.D., Ph.D. [Harvard Medical School, 77 Avenue Louis Pasteur, Boston, MA 02115] NCGC Assay Overview: Human pyruvate kinase muscle 2 (hPK-M2)enzyme was supplied as a highly purified (>95% pure) preparation from Harvard Medical School and a secondary assay was used to evaluate compounds. This assay couples the formation of pyruvate from hPK-M2 using lactate dehydrogenase (LDH) and NADH. The depletion of NADH is followed in a fluorescent-based kinetic assay that follows the formation of pyruvate to lactate, as catalyzed LDH (described by Hannaert et al., 2002)1 Pyruvate kinase substrates, PEP and ADP, were present in the assay at 0.1 mM and 4 mM respectively. In this kinetic assay initial rates were determined by following the fluorescence of NADH depletion.
NCGC Assay Protocol Summary: Three uL of substrate mix (final concentration, 50 mM Tris-Cl pH 8.0, 200 mM KCl, 15 mM MgCl2, 0.1 mM PEP, 4.0 mM ADP, and 0.2 mM NADH) was dispensed into black-solid 1536 well plates. 23 nL of compounds were delivered by a pin tool and 1 uL of enzyme mix (final concentrations, 10 nM hPK-M2 and 1 uM of LDH) was added. Plates were immediately placed in ViewLux (Perkin Elmer) and NADH fluorescence was determined at 30 second exposure intervals for between 3 and 6 minutes. Data were normalized to the uninhibited and EC100 activation using known activators such as fructose-bis-phosphate.

Pyruvate kinase PKM (Homo sapiens), sequence (P14618 whole entry, looked up, canonical isoform): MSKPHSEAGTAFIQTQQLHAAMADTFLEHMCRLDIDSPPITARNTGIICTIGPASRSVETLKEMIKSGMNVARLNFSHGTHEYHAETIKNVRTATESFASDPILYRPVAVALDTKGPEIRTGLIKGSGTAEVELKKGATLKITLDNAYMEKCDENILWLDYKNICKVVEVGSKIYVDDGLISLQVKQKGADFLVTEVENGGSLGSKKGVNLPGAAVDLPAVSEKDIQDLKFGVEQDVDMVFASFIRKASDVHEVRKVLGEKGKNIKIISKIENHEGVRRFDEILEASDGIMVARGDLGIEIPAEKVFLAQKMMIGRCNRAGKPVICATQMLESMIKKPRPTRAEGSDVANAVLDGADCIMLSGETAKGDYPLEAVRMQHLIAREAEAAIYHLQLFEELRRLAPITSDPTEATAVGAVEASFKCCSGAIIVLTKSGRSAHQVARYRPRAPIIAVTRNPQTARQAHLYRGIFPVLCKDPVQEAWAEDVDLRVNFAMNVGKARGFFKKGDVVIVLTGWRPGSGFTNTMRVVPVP

SMILES	Potency	activation [%]
O=C(N1CCc2ccc(S(=O)(=O)N3CCN(S(=O)(=O)c4ccc5c(c4)OCCO5)CC3)cc2C1)C(F)(F)F	1120 nM (active)	–
Cn1c2ccsc2c2cnn(Cc3ccc(F)cc3)c(=O)c21	562 nM (active)	–
COc1cccc(Cn2ncc3c4sc(B(O)O)cc4n(C)c3c2=O)c1	17800 nM (active)	–
Cn1c2cc(S(C)(=O)=O)sc2c2cnn(Cc3ccccc3F)c(=O)c21	447 nM (active)	–
Cc1cc2c(s1)c1cnn(Cc3cccc(F)c3F)c(=O)c1n2C	501 nM (active)	–
Cc1cc2c(s1)c1cnn(Cc3c(F)c(F)cc(F)c3F)c(=O)c1n2C	398 nM (active)	–
CC(O)c1cc2c(s1)c1cnn(Cc3ccccc3F)c(=O)c1n2C (stereo not given)	398 nM (active)	–
Nc1cc(S(=O)(=O)N2CCN(S(=O)(=O)c3ccc4c(c3)OCCO4)CC2)ccn1	–	8.04
Nc1cccc(S(=O)(=O)N2CCN(S(=O)(=O)c3c(F)cccc3F)CC2)c1	206 nM (active)	–
CC(=O)Nc1cccc(S(=O)(=O)N2CCN(S(=O)(=O)c3c(F)cccc3F)CC2)c1	14600 nM (active)	–
COc1cc(F)c(S(=O)(=O)N2CCN(S(=O)(=O)c3ccc4c(c3)OCCO4)CC2)c(F)c1	562 nM (active)	–
COc1cc(F)c(S(=O)(=O)N2CCCN(S(=O)(=O)c3ccc4c(c3)OCCO4)CC2)c(F)c1	58 nM (active)	–
O=C1CN(S(=O)(=O)c2c(F)cccc2F)CCN1S(=O)(=O)c1ccc2c(c1)OCCO2	2510 nM (active)	–
C[C@H]1CN(S(=O)(=O)c2c(F)cccc2F)CCN1S(=O)(=O)c1ccc2c(c1)OCCO2	5010 nM (active)	–
Cn1c2cc(CO)sc2c2cnn(Cc3ccccc3F)c(=O)c21	141 nM (active)	–
Cc1cc2c(s1)c1cnn(Cc3ccc(C(C)C)cc3)c(=O)c1n2C	4470 nM (active)	–
CC(=O)Nc1ccc(S(=O)(=O)N2CCN(S(=O)(=O)c3ccc4c(c3)OCCO4)CC2)cc1	919 nM (active)	–
Cc1cc2c(s1)c1cnn(Cc3c(F)cccc3Cl)c(=O)c1n2C	158 nM (active)	–
O=S(=O)(c1ccc2c(c1)OCCO2)N1CCN(S(=O)(=O)c2c(F)cccc2F)CC1	1 µM (active) and 562 nM (active)	–
O=S(=O)(c1cccc(F)c1)N1CCN(S(=O)(=O)c2ccc3c(c2)OCCO3)CC1	1000 nM (active)	–

SMILES	Potency	activation [%]
Cn1c2cc(Br)sc2c2cnn(Cc3ccc(F)cc3F)c(=O)c21	708 nM (active)	–
Cc1cc2c(s1)c1c(C)nn(Cc3ccc(F)cc3)c(=O)c1n2C	2820 nM (active)	–
COc1ccc(Cn2ncc3c4sc(C)cc4n(C)c3c2=O)cc1F	1120 nM (active)	–
O=S(=O)(c1ccc2c(c1)OCCO2)N1CCN(S(=O)(=O)c2ccccc2F)CC1	316 nM (active)	–
COc1cccc(Cn2ncc3c4sc(S(C)=O)cc4n(C)c3c2=O)c1 (stereo not given)	146 nM (active)	–
COc1cc(F)c(S(=O)(=O)N2CCN(S(=O)(=O)c3cccs3)CC2)c(F)c1	51.7 nM (active)	–
O=S(=O)(c1ccc(Cl)cc1)N1CCN(S(=O)(=O)c2ccc3c(c2)OCCO3)CC1	1120 nM (active)	–
COc1cc(F)c(S(=O)(=O)N2CCCN(S(=O)(=O)c3cccc(N)c3)CC2)c(F)c1	146 nM (active) and 1.16 µM (active)	–
Cn1c2cc(C#N)sc2c2cnn(Cc3ccccc3F)c(=O)c21	355 nM (active)	–
Cn1c2cc(B(O)O)sc2c2cnn(Cc3ccccc3F)c(=O)c21	15800 nM (active)	–
CN1CCOc2ccc(S(=O)(=O)N3CCN(S(=O)(=O)c4c(F)cccc4F)CC3)cc21	3.55 µM (active) and 708 nM (active)	–
Cc1cc2c(s1)c1cnn(Cc3ccc(C(F)(F)F)cc3)c(=O)c1n2C	2240 nM (active)	–
Cc1nc2ccc(S(=O)(=O)N3CCN(S(=O)(=O)c4c(F)cccc4F)CC3)cc2s1	631 nM (active)	–
CCNc1cccc(S(=O)(=O)N2CCN(S(=O)(=O)c3ccc4c(c3)OCCO4)CC2)c1	–	2.57
O=S(=O)(NCCNS(=O)(=O)c1c(F)cccc1F)c1ccc2c(c1)OCCO2	–	25.3
COc1cc(F)c(S(=O)(=O)N2CCN(S(=O)(=O)c3cccc(NC(C)=O)c3)CC2)c(F)c1	1030 nM (active)	–
O=S(=O)(c1ccc2c(c1)OCCCO2)N1CCN(S(=O)(=O)c2c(F)cccc2F)CC1	501 nM (active)	–
Cc1cc2c(s1)c1cnn(Cc3c(F)cccc3F)c(=O)c1n2C	141 nM (active)	–
CC(C)c1cc2c(s1)c1cnn(Cc3ccccc3F)c(=O)c1n2C	1410 nM (active)	–
CNc1cccc(S(=O)(=O)N2CCN(S(=O)(=O)c3ccc4c(c3)OCCO4)CC2)c1	–	17.9
